Reference: PubChem BioAssay AID1159580 (chemical genetic matrix, 2015)
Where “and” joins values, the source holds several entries; their conditions need not be identical. Equal entries are not always repeated. The campaign covered roughly 5,500 compounds. About 2,000 (36%) were called active. Another 18% or so got no clear call; they are omitted. Cut-off read from the data, not from the text of the source: active = normalized growth mostly below about 0.91 (no sharp cut-off); inconclusive = no clear call, values can overlap the other calls; inactive = mostly above about 0.92. The list shows a part of the results.

Assay: chemical genetic growth profiling, strain panel (AID 1159580);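 note: tested at 20 µM; growth read once vehicle control cultures reached saturation at 30 °C; 1 = growth at the plate median or of vehicle wells; lower values mean less growth of the strain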
Conditions: S. cerevisiae deletion strains, growth OD

Measured: normalized growth

CC(=O)[C@@]1(O)CCC2C3CCC4=CC(=O)CC[C@]4(C)C3CC[C@@]21C (stereo partly drawn)
inactive: locus YAL021C, strain ccr4, hits give low values 0.99 | locus YAL026C, strain drs2, hits give low values 0.992 | locus YAL030W, strain snc1, hits give low values 0.998 | locus YBL061C, strain skt5, hits give low values 0.991 | locus YBR009C, strain hhf1, hits give low values 0.995 | locus YBR021W, strain FUR4, hits give low values 1.01 | locus YBR023C, strain chs3, hits give low values 0.995 | locus YBR171W, strain sec66, hits give low values 0.985 | locus YBR229C, strain ROT2, hits give low values 0.993 | locus YBR231C, strain swc5, hits give low values 0.999 | locus YBR279W, strain paf1, hits give low values 0.986 | locus YCL011C, strain gbp2, hits give low values 0.997 | locus YCL016C, strain dcc1, hits give low values 0.992 | locus YCL029C, strain bik1, hits give low values 1.01 | locus YCL061C, strain MRC1, hits give low values 0.987 | locus YCL069W, strain vba3, hits give low values 0.996 | locus YCR088W, strain abp1, hits give low values 0.988 | locus YDL005C, strain med2, hits give low values 0.975 | locus YDL035C, strain GPR1, hits give low values 1.01 | locus YDL040C, strain nat1, hits give low values 0.993 | locus YDL074C, strain BRE1, hits give low values 1.04 | locus YDL101C, strain DUN1, hits give low values 0.996 | locus YDL134C, strain PPH21, hits give low values 0.99 | locus YDL185W, strain tfp1, hits give low values 1.01 | locus YDL192W, strain arf1, hits give low values 0.992 | locus YDR001C, strain nth1, hits give low values 0.989 | locus YDR069C, strain doa4, hits give low values 0.996 | locus YDR101C, strain arx1, hits give low values 1.04 | locus YDR159W, strain sac3, hits give low values 0.931 | locus YDR162C, strain NBP2, hits give low values 0.977 | locus YDR195W, strain ref2 0.995 | locus YDR297W, strain sur2, hits give low values 0.994 | locus YDR318W, strain mcm21, hits give low values 0.99 | locus YDR334W, strain swr1, hits give low values 0.992 | locus YDR335W, strain msn5, hits give low values 1.01 | locus YDR388W, hits give low values 1.01 | locus YDR392W, strain spt3, hits give low values 0.891 | locus YDR502C, strain sam2, hits give low values 1.01 | locus YEL003W, strain gim4, hits give low values 0.999 | locus YEL037C, strain rad23, hits give low values 0.993 | locus YEL061C, strain CIN8 (second series), hits give low values 0.993 | locus YEL061C, strain CIN8, hits give low values 0.995 | locus YER015W, strain faa2, hits give low values 0.998 | locus YER016W, strain bim1, hits give low values 0.99 | locus YER110C, hits give low values 1.01 | locus YER111C, strain swi4, hits give low values 0.987 | locus YER155C, strain BEM2 (second series), hits give low values 0.995 | locus YER155C, strain BEM2, hits give low values 1 | locus YER167W, strain BCK2, hits give low values 0.994 | locus YFR010W, strain ubp6, hits give low values 1.01 | locus YGL078C, strain dbp3, hits give low values 1.04 | locus YGL086W, strain mad1, hits give low values 1.03 | locus YGL167C, strain pmr1, hits give low values 0.983 | locus YGL173C, strain kem1, hits give low values 0.99 | locus YGL227W, strain vid30, hits give low values 0.994 | locus YGL240W, strain doc1, hits give low values 0.989 | locus YGL248W, strain PDE1, hits give low values 0.985 | locus YGL253W, strain hxk2, hits give low values 0.997 | locus YGR078C, strain PAC10, hits give low values 0.991 | locus YGR135W, strain pre9, hits give low values 0.966 | locus YGR252W, strain gcn5, hits give low values 1.04 | locus YHR013C, strain ard1, hits give low values 0.989 | locus YHR027C, strain rpn1, hits give low values 0.992 | locus YHR030C, strain SLT2, hits give low values 1 and 0.968 | locus YHR079C, strain IRE1 (second series), hits give low values 1.01 | locus YHR079C, strain IRE1, hits give low values 0.983 | locus YHR094C, strain hxt1, hits give low values 0.999 | locus YHR129C, strain ARP1, hits give low values 0.993 | locus YHR142W, strain chs7, hits give low values 0.993 | locus YHR200W, strain rpn10, hits give low values 1.02 | locus YIL066C, strain RNR3, hits give low values 0.994 | locus YIL073C, strain SPO22, hits give low values 1.03 | locus YIL125W, strain kgd1, hits give low values 1.03 | locus YIR030C, strain dcg1, hits give low values 1.01 | locus YJL092W, strain hpr5, hits give low values 0.991 | locus YJL095W, strain BCK1 (second series), hits give low values 0.992 | locus YJL095W, strain BCK1, hits give low values 0.96 and 0.984 | locus YJL115W, strain asf1, hits give low values 0.987 | locus YJL129C, strain trk1, hits give low values 0.955 | locus YJL134W, strain LCB3, hits give low values 0.998 | locus YJL154C, strain vps35, hits give low values 0.987 | locus YJL164C, strain tpk1, hits give low values 0.985 | locus YJL166W, strain qcr8, hits give low values 0.998 | locus YJL168C, strain set2, hits give low values 1 | locus YJL187C, strain SWE1 (second series), hits give low values 0.994 | locus YJL187C, strain SWE1, hits give low values 0.997 | locus YJR043C, strain POL32, hits give low values 1.05
active: locus YDR137W, strain rgp1, hits give low values 0.815
